Measurements published in paper PMC5540273 (PLoS ONE, 2017).

test system: JAK3(JH1domain-catalytic); details: concentration: 1 μM, replicates: in singlicate; n = 1
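Note: KINOMEscan kinase panel screen.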

Point of comparison: `COc1cc2nccc(Nc3cccc(Oc4ccccc4)c3)c2cc1OC.Cl` [GW284543], “%Inh” value 0%. Against it:
- COc1ccc(-c2cc3c(C)nc(N)nc3n([C@H]3CC[C@H](O)CC3)c2=O)cn1 — the same, 0%
- CCC(=O)c1c(-c2ccccc2)c2cc(Cl)ccc2c(=O)n1Cc1ccc(C(=O)O)cc1 — the same, 0%
- O=C(NCc1cccs1)c1cc(C(=O)c2c(Cl)cccc2Cl)c[nH]1 [GW823670] — the same, 0%
- COc1cccc(C2=C(N(C)c3ccccc3)C(=O)NC2=O)c1 [SB-334865] — the same, 0%
- CC(C)(C)c1ccc(C(=O)Nc2cn3cc(-c4ccccc4)ccc3n2)cc1 — the same, 0%
- CCC(=O)c1c(-c2ccccc2)c2cc(Cl)ccc2c(=O)n1Cc1cc(S(C)(=O)=O)n(CC(F)F)n1 — the same, 0%
- CCC(=O)c1c(-c2ccccc2)c2cc(Cl)ccc2c(=O)n1Cc1cc(S(C)(=O)=O)n(CCC(C)(C)O)n1 — higher, 3%
- COc1cc2nccc(Nc3ccc(OCc4ccc(NC(C)=O)cc4)cc3)c2cc1OC.Cl [GW440135] — the same, 0%
- Cl.c1ccc(Cn2cnc3cc(Nc4ncnc5ccccc45)ccc32)cc1 [GW272142] — the same, 0%
- O=C(NCCNc1ccnc(Nc2ccc(F)cc2)n1)Nc1ccc2c(c1)OCO2 [GSK1379882] — the same, 0%
- Nc1ncnc2c1ncn2-c1ccc(Cl)cc1 [AH2635] — the same, 0%
- COc1cc(Nc2nccc(N3CCC(NC(=O)C(C)c4ccc(Cl)cc4)C3)n2)cc(OC)c1OC (stereo not drawn) [GSK1379757] — the same, 0%
- Cc1c(Cn2c(C)nn3c(=O)cc(N4CCO[C@H](C)C4)nc23)cccc1C(F)(F)F [GSK2373690] — the same, 0%
- CCc1nc(-c2cccc(C)c2)c(-c2ccncc2)s1 — the same, 0%
- Cc1nnc(-c2ccc(C)c(-c3ccc(C(=O)O)cc3)c2)o1 [GW608005] — the same, 0%
- CCC(=O)c1c(-c2ccccc2)c2cc(Cl)ccc2c(=O)n1Cc1cc(C(=O)NC2CC2)n(C)n1 — higher, 6%
- Nc1nc(-c2ccccc2F)c(-c2ccnc3ccccc23)s1 [GW560459] — the same, 0%
- Cc1nnc(-c2ccc3ncn(-c4ccc(S(C)=O)cc4)c3c2)o1 (stereo not drawn) — the same, 0%
- CCS(=O)(=O)c1ccc(OC)c(Nc2ncc(-c3ccc(F)cc3)o2)c1.Cl [GW591947] — the same, 0%
- CCS(=O)c1ccc(-c2coc3ccc(-c4nnc(C)o4)cc23)cc1 (stereo not drawn) — the same, 0%
- Nc1n[nH]c2nnc(-c3ccccc3)c(-c3ccccc3)c12 [GW554060] — the same, 0%
- O=C(Nc1n[nH]c2nc(-c3ccccc3)c(Cl)cc12)C1CC1 [SB-734909] — the same, 0%
- COC(=O)c1c(-c2ccccc2)c2cc(Br)ccc2c(=O)n1Cc1ccc(S(C)(=O)=O)cc1 — the same, 0%
- Cc1ccc(Oc2ccc(Nc3ncnc4cc[nH]c34)cc2C)cn1 — the same, 0%
- O=C(Nc1n[nH]c2nc(-c3ccccc3)c(Br)cc12)C1CC1 [SB-708998] — the same, 0%
- CN(C)c1cc(-c2ccc3c(N)n[nH]c3c2)nc(N)n1 [GSK2219329] — the same, 0%
- COc1ccc(-n2cnc3c(N)ncnc32)cc1 [SKF-97236] — higher, 27%
- CCCC(=O)Nc1n[nH]c2ncc(-c3cccc4ccccc34)cc12 [SB-642057] — the same, 0%
- FC(F)(F)c1ccc(-c2ncn(CCCN3CCOCC3)c2-c2ccncc2)cc1 [SB-217780] — the same, 0%
- Cn1c(=O)c(F)c(Nc2ccc(I)cc2F)c2c(=O)n(OC[C@H](O)CO)cnc21 — higher, 1%
- COc1ccc(Nc2nccc(N3CCC(NS(=O)(=O)c4ccc(NC(C)=O)cc4)C3)n2)cc1 (stereo not drawn) [GSK1379729] — higher, 5%
- Cl.NS(=O)(=O)c1cccc(Nc2cc(-c3ccc(F)cc3)n[nH]2)c1 [GW824645] — the same, 0%
- OCCCNc1nccc(-c2c(-c3cccc(C(F)(F)F)c3)nn3cc(C(F)(F)F)ccc23)n1 [GW630813] — the same, 0%
- CCc1ccc(-c2ccc3c(c2)-c2nn(C)cc2S(=O)(=O)N3C)cc1 — the same, 0%
- COc1ccc(-c2coc3ccc(-c4nnc(SCc5cccc(C#N)c5)o4)cc23)cc1 — the same, 0%
